SMN2 splice up: qHTS Assay for Enhancers of SMN2 Splice Variant Expression. HEK293 SMN2-luciferase splicing reporter, luminescence, 30-36 h. Potency, µM (doses to about 46.1 µM), for inactives: at the highest dose activity change, positive = activation, actives largely listed as activators. 210,000 compounds, 2.8% hits; note: % of control where 0% means no effect; nearly all actives have a fitted effect of over 55% in size
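HEK293 cells carry an SMN2 […]–luciferase reporter in which exon 7 inclusion puts luciferase in frame. Cells were plated 10-12 h before compound addition, then incubated 30-36 h at 37C. ONE-Glo luminescence was read; sodium butyrate at 4.5 mM final served as control.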
Rab9 prom act: qHTS Assay for Rab9 Promoter Activators. 320,000 compounds, 2.8% hits. Potency, µM (series often up to 9.22 µM), inactives show at the top dose activation, negative = inhibition, usual class: activators. Huh7 Rab9 promoter-luciferase reporter, luminescence, 24 h; note: % of control where 0% means no effect; nearly all actives have a fitted effect of over 60% in size
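Steps: seed 1500 Huh7 Rab9-luc cells per well, rest 2 h at 37 °C; add compound in DMSO; incubate 24 h; add luciferase reagent, 10 min ambient; read luminescence.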
NPC1 prom act: qHTS Assay for NPC1 Promoter Activators | Huh7 NPC1 promoter luciferase reporter, 24 h | Potency, µM (highest dose often 9.22 µM), inactives show at the highest dose activation, usual class: activators | 320,000 compounds, 2.4% hits | AID 485313, 2010; note: % of control where 0% means no effect; nearly all actives have a fitted effect of over 60% in size
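Readout is luciferase luminescence, reflecting NPC1 promoter activation in stably transfected Huh7 cells after 24 h compound exposure at 37 °C in reduced-serum medium with 10% FBS.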
ELG1 genotox: qHTS screen for small molecules that induce genotoxicity in human embryonic kidney (HEK293T) cells expressing luciferase-tagged ELG1; Potency, µM (titrated, usually from 46 µM), inactives show at the top dose activity change, positive = activation, actives largely listed as activators; HEK293T ELG1-luciferase reporter, luminescence, 16 h; AID 504466, 2011; 330,000 compounds, 1.3% hits; note: % of control where 0% means no effect; nearly all actives have a fitted effect of over 60% in size
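DMSO vehicle served as control against compound-treated ELG1-luciferase HEK293T cells; exposure lasted 16 hr at 37 °C and 5% CO2, followed by ONE-Glo luminescence detection after 30 min.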
FLuc counter: qHTS profiling assay for firefly luciferase inhibitor/activator using purifed enzyme and Km concentrations of substrates (counterscreen for miR-21 project). Luciferin 4-monooxygenase (Photinus pyralis), P08659. purified FLuc, Km substrates, luminescence inhibition. Potency, µM (titrated, usually from 57.5 µM), without a hit: at the top dose activity change, negative = inhibition, usual class: inhibitors. 360,000 compounds, 6.9% hits;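 note: plate controls were vehicle for no effect and reference inhibitor for full effect; nearly all actives have a fitted effect of over 55% in size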
Target sequence (P08659 whole entry, looked up): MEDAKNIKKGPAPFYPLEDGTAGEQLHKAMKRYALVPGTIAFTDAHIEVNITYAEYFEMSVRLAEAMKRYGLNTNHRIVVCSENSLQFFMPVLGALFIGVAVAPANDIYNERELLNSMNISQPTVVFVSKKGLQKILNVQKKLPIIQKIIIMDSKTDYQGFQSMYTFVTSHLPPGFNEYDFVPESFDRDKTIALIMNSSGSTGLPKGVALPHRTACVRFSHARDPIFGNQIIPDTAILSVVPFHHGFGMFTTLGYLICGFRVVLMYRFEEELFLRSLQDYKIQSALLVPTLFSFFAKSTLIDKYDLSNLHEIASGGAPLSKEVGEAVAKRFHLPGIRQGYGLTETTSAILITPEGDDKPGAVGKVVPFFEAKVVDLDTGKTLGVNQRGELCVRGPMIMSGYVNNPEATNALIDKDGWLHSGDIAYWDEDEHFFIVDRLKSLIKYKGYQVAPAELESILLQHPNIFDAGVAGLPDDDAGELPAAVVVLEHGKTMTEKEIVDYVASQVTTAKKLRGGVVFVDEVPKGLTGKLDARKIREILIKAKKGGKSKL
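Biochemical qHTS of compounds, final roughly 60 µM downward over six points, against 10 nM purified firefly luciferase using Km concentrations of substrates (10 uM D-luciferin, 10 uM ATP) in Tris acetate pH 7.5 buffer; luminescence output.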
ELG1 DNA repair: qHTS screen for small molecules that inhibit ELG1-dependent DNA repair in human embryonic kidney (HEK293T) cells expressing luciferase-tagged ELG1. HEK293T ELG1-luciferase reporter, luminescence, 16 h; DNA damage induced by 5-fluorouridine. Potency, µM (series often up to 46.1 µM), for the others: at the top dose activity change, negative = inhibition, actives largely listed as inhibitors. 330,000 compounds, 2.3% hits. AID 504467, 2011; note: % is set by controls: 0 for no effect and ±100 for the full control effect; nearly all actives have a fitted effect of over 55% in size
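In this reporter screen, reduction of luminescence relative to DMSO vehicle indicated activity. Compounds and 5-fluorouridine were added together to 2,000 cells per well, incubated for 16 hr at 37 °C, then developed with ONE-Glo.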
Numbers without * were called inactive; ? = inconclusive; / = no result shown; [ ] = remark or other dose. This is a sample that favours compounds with a hit; in the whole collection about 9.2% have one here. Calls come from the whole dose curve; as a rule, active = well fitted curve in the direction sought with a large enough effect; inconclusive = small, poorly fitted or top-dose-only effect, or another doubt; inactive = no such curve, though single readings can be large; an effect the other way counts as inactive or inconclusive. Potency is the fitted concentration of half-maximal effect.

SMILES	SMN2 splice up	Rab9 prom act	NPC1 prom act	ELG1 genotox	FLuc counter	ELG1 DNA repair
COc1ccc2c(C)c(CCC(=O)NCc3ccccc3Cl)c(=O)oc2c1C	-0.8%	/	/	/	-1.3%	/
CCOC(=O)c1c(NC(=O)CSc2nc3cccnc3n2C)sc(C(C)=O)c1C	-22.9%	0.0%	-7.0%	0.5%	0.3%	?
COc1ccc(/C=C2\SC(=S)N(CCCC(=O)Nc3ccccn3)C2=O)cc1OC	-11.2%	-6.5%	-4.0%	-5.6%	-11.8%	16.4µM*
CN(Cc1cccnc1)C(=O)c1ccc2nc(Cc3ccccc3F)oc2c1	/	?	26.7%	1.3%[9.26 µM]	23.9µM*	?
COc1ccc(/C=C/C(=O)Nc2nc(C)c(C(=O)N(C)C)s2)cc1	5.7%	-0.6%	1.8%	2.1%	19µM*	-7.2%
COc1cccc(NC(=O)Nc2cccc(C)n2)c1	/	?	2.24µM*	11.0%	5.36µM*	?
NNC(=O)c1ccc(COc2ccc(Br)cc2)o1	/	0.5%	12.2%	-2.8%	-8.0%	-15.1%
CCOc1ccccc1N(C)C(=O)Cn1nc(Cc2ccncc2)c2ccccc2c1=O	-3.5%	/	/	/	-5.3%	/
O=C(CSc1nnnn1-c1ccccc1)NC(=O)Nc1ccc2c(c1)OCCO2	?	?	?	?	19µM*	?
O=C(O)c1ccc2nc(-c3ccccc3)sc2c1	0.1µM*	-28.2%	-27.2%	?	2.39µM*	?
COc1ccc(Cc2nc(-c3ccccc3)no2)cc1	?	?	?	16.4µM*	15.1µM*	?
COc1ccccc1-c1cc2nc(C)cc(C)n2n1	/	17.6%	26.6%	?	15.1µM*	23.8%
CCOc1ccc(N/C=C/C(=O)c2ccc(OC)cc2)cc1	/	?	?	8.6%	1.2µM*	?
COc1cccc(C2=CC(c3cccc(OC)c3OC(F)F)n3nnnc3N2)c1 (stereo not given)	-16.0%	-5.2%	7.9%	-6.8%	-3.9%	?
Cc1ccc(S(=O)(=O)Nc2nc(C)c(NC(=O)Nc3ccc(Cl)cc3Cl)s2)cc1	-2.4%	5.3%	-4.4%	1.3%	-0.5%	4.1%
Cc1cccc2nc(COc3ccc4ccccc4c3Br)cn12	/	3.16µM*	3.55µM*	?	2.39µM*	?
Nn1c(SCC(=O)Nc2ccc3c(c2)OCCO3)nnc(CCC(=O)O)c1=O	/	-2.8%	-4.2%	-1.1%	13.5µM*	?
O=C(NCc1ccccc1)c1ccc(C2SCC(=O)N2Cc2ccccc2)cc1 (stereo not given)	-57.2%	-1.6%	8.4%	-7.3%	-1.9%	16.4µM*
CSc1ncc(C(=O)NCc2ccc(C)cc2)c(-c2ccccc2)n1	/	/	/	/	2.2%	/
O=C(NCCc1cn2ccccc2n1)c1cc(COc2ccc3ncccc3c2)on1	/	-13.5%	-15.5%	-14.8%	?	8.2µM*
Cc1ccc(-c2csc(NC(=O)N3CCOCC3)n2)cc1	-24.6%	15.5%	5.2%	?	26.9µM*	3.5%
COc1ccccc1CNS(=O)(=O)c1ccc(Br)s1	/	-0.1%	-1.1%	-2.4%	5.1%	0.0%
O=C(CSc1nnc(-c2ccc(Cl)cc2)n1-c1ccc(Cl)cc1)N/N=C/c1ccco1	-27.6%	-0.5%	-2.1%	-6.8%	0.9%	23.1µM*
COC(=O)c1ccccc1NC(=O)c1ccc2c(c1)CCN2S(C)(=O)=O	-3.1%	/	/	/	-13.3%	/
COCCn1c(C)cc(O)c(C(c2ccc(Cl)cc2)N2CCCCC2)c1=O (stereo not given)	/	/	/	/	-8.0%	/
SMILES	SMN2 splice up	Rab9 prom act	NPC1 prom act	ELG1 genotox	FLuc counter	ELG1 DNA repair
COc1ccc(-n2c(SCC(=O)Nc3cccc(C(=O)O)c3)nnc2-c2ccco2)cc1	/	-2.0%	-0.1%	-1.3%	1.6%	-16.3%
CCN(c1ccccc1)c1nnc(NC(=O)Nc2cccc(Cl)c2C)s1	/	/	/	/	3.7%	/
C/C(=N/NS(=O)(=O)c1ccc(Br)cc1)c1ccc(NC(=O)c2ccc(C)o2)cc1	13.8%	6.9%	2.5%	-0.5%	23.9µM*	26.4%
O=C(N/N=C/C(Br)=C/c1ccccc1)C(O)c1ccccc1 (stereo not given)	/	28.0%	21.8%	3.6%	15.1µM*	?
COc1cc(-c2noc(CCCC(=O)Nc3cccnc3)n2)cc(OC)c1OC	/	-0.1%	-1.8%	1.4%	-1.2%	-16.9%
CC1CCN(C(=O)CSc2nc3ccccc3s2)CC1	?	2.82µM*	2.82µM*	11.6µM*	12µM*	?
COc1cccc2cc(C(=O)Nc3ccccc3C)/c(=N/O)oc12	/	17.4%[1.84 µM]	?	?	6.75µM*	?
CCCC(=O)Nc1nnc(/C=C/c2ccc(OC)cc2)s1	/	17.3%	22.5%	2.4%	?	0.0%
Cc1cccc(-n2ncc3c(Nc4c(C)n(C)n(-c5ccccc5)c4=O)ncnc32)c1	2.6%	6.7%	1.0%	-1.9%	-7.7%	-4.1%
C/C(NC(=O)c1cccs1)=C1\C(=O)C[C@@H]2[C@H]1C2(C)C	/	?	?	?	15.1µM*	?
COc1ccc2nc(NC(=O)c3ccc([N+](=O)[O-])o3)sc2c1	/	2.82µM*	?	20.9%	2.13µM*	?
O=C(Nc1ccc(S(=O)(=O)N2CCCCC2)cc1)c1ccncc1	/	-6.1%	-3.3%	0.3%	-1.4%	?
N/C(=N\OC(=O)Nc1ccc(Cl)cc1)c1ncc(C(F)(F)F)cc1Cl	-5.2%	1.5%	-2.3%	?	?	?
O=C(NC(=S)Nc1cccnc1)c1cccs1	/	16.3%	11.0%	7.1%	?	?
COc1ccccc1OCCC(=O)Nc1ccc2c(c1)OCO2	/	/	/	0.9%	/	-11.3%
CCOc1ccc(OCc2cccc(C(=O)N3CCCC3)c2)cc1	2.82µM*	0.447µM*	0.355µM*	0.651µM*	3.01µM*	?
COc1ccccc1-c1nnc(SCC(=O)Nc2ccccc2F)o1	/	/	/	/	-11.9%	/
CCSc1nc2c(c(=O)[nH]c(=O)n2C)n1CC(O)COc1ccccc1C (stereo not given)	-4.7%	-7.4%	1.4%	-14.9%	-0.8%	16.4µM*

Screens (PubChem)
